Assay [1] has as its target Thyroid hormone receptor beta (Homo sapiens) (UniProt P10828). The experiment in a line: qHTS assay for small molecule antagonists of thyroid hormone receptor beta signaling (AID 588547; active = well fitted inhibition curve with a large enough effect in the signal ratio, with a control signal flat, not every such curve was filed as active; the % refers to the signal ratio;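 also: cells stimulated with 0.4 nM T3 agonist during compound exposure; % is scaled to controls: 0 for no effect and ±100 for the full control effect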). The following applies: TR-UAS-bla HEK293, beta-lactamase ratio, antagonist mode, 18 h. An outline of the steps: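 Inhibition of T3-driven (0.4nM final) beta-lactamase reporter activity was measured over 0.59 nM to 92 uM compound after 18 h at 37 C. The cells were GripTite HEK293 TR-UAS-bla in charcoal/dextran-stripped serum, with CCF4 ratio read-out and IC50 from Hill fits.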
On the technique in general: In qHTS, concentration-response curves come from the screen itself.

In assay [2] the target is Luciferin 4-monooxygenase (Photinus pyralis) (UniProt P08659). The experiment in a line: Biochemical firefly luciferase enzyme assay for NPC (AID 624030).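 Also: purified P. pyralis luciferase at 10 nM with luciferin and ATP substrate; 0% = DMSO and -100% = full luciferase inhibition by PTC124 control; nearly all actives have a fitted effect of over 70% in size.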 Particulars: purified P. pyralis luciferase, luminescence, 5 min; series mostly up to 58.6 µM. An outline of the steps:
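Direct inhibition of firefly luciferase enzyme (10 nM final, 50 mM Tris Acetate) assessed by luminescence within 5 minutes. Percent activity scaled between DMSO and PTC124 positive control, with concentration-effect curves classified by fit quality and response.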

The nature of assay [3]: S16 Schwann cell viability assay (CellTiter-Glo assay) (AID 624031).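 Also: cellular ATP luminescence as a viability measure; plate controls were DMSO-treated cells for no effect and cell-free wells for full effect; nearly all actives have a fitted effect of over 70% in size.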 Particulars: S16 rat Schwann cells viability, 24 h; series mostly up to 57.5 µM. Put shortly:
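Luminescent ATP read-out (CellTiter-Glo) after 24 h compound exposure of native S16 rat Schwann cells at 37 °C. Signals were normalized between cell-free wells and DMSO-treated cells, set as 0% activity.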
A general note: Cellular ATP, detected with luciferase, serves as a proxy for viable cell number.

Assay [4] is described as follows: S16 Schwann cell PMP22 intronic element beta-lactamase assay (AID 624044; calls by dose curve;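 also: 0% = DMSO and -100% = potassium clavulanate positive control; nearly all actives have a fitted effect of over 15% in size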). Particulars: S16 rat Schwann cells, PMP22 element beta-lactamase FRET, 24 h; series mostly up to 38.3 µM. An outline of the steps:
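Rat S16 Schwann cells with beta-Lac driven by a PMP22 intronic element, compound-treated 24 h at 37 °C. LiveBLAzer FRET B/G read: 460 nm normalized to potassium clavulanate vs DMSO; 535 nm FRET as viability; concentration-effect curves classified.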

A short description of assay [5]: qHTS Assay for Identification of Small Molecule Agonists for NFkB Signaling Pathway. (AID 624478).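 Also: compounds tested together with TNF alpha at its EC50 of 10 pM; 0% is about no effect.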 The following applies: NFkB pathway reporter cell assay, agonist mode, cells co-stimulated with 10 pM TNF alpha; series mostly up to 46.1 µM. An outline of the steps: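 ME-180 cervical carcinoma, stable NFkB-RE beta-lactamase reporter; 1000 cells/well, overnight attachment; cpd + TNF alpha 10 pM final, 5 h 37 C; LiveBLAzer 2 h RT; FRET 460/530 nm, ex 405 nm.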

Assay [6] is described as follows: qHTS Assay for Identification of Small Molecule Antagonists for NFkB Signaling Pathway. (AID 624479; calls by dose curve; also: potency is read from the fitted curve at half-maximal effect). Particulars: NFkB pathway reporter cell assay, antagonist mode; series mostly up to 38.3 µM.
A short description of assay [7]: Cell Proliferation Assay against the TMD8 Cell Line (AID 651645).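 Also: cells exposed to compound for 48 h before reading.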 Particulars: TMD8 DLBCL cell line proliferation/viability; at 46.1 µM (top of the series) unless noted. Put shortly: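 Cell viability of the ABC DLBCL line TMD8 is measured by CellTiter-Glo luminescence following a 48-hour incubation with compound. Percent activity uses DMSO as 100% and 9.2 uM bortezomib (final) as 0%.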

Assay [8] can be described thus: Cell Proliferation Assay against the HBL1 Cell Line (AID 651646).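 Also: cells exposed to compound for 48 h before reading.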 Particulars: HBL1 DLBCL cells; at 46.1 µM (top of the series) unless noted. Put shortly: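 Luminescent ATP read-out (CellTiter-Glo) after 48 h compound exposure of HBL1 cells at 37 °C; percent activity was scaled between DMSO as 100% and 9.2 uM bortezomib (final) as 0%.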
Assay [9] is described as follows: Cell Proliferation Assay against the TMD8 Cell Line (Caspase readout at 8 hrs) (AID 651713). Also: potency is read from the fitted curve at half-maximal effect. The following applies: TMD8 lymphoma cells, caspase activation luminescence; series mostly up to 46.1 µM. Put shortly:
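Seed log-phase TMD8 cells, add compound by pin tool, incubate 8 h at 37C under 5% CO2, equilibrate to room temperature, add Caspase-Glo, wait 15 min, read luminescence; percent activity uses DMSO and 9.2 uM bortezomib controls.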

For assay [10], the target named is Voltage-gated inwardly rectifying potassium channel KCNH2 (Homo sapiens) (UniProt Q12809). The experiment in a line: qHTS Assay for Small Molecule Inhibitors of the Human hERG Channel Activity (AID 588834).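 Also: top concentration of the series differs between compounds; % is scaled to controls: 0 for no effect and ±100 for the full control effect; lower thallium flux fluorescence means stronger hERG block; nearly all actives have a fitted effect of over 50% in size.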 The following applies: U2OS BacMam hERG, FluxOR thallium flux fluorescence; series mostly up to 46.1 µM. Put shortly: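 Blockade is seen as reduced FluxOR thallium-flux fluorescence in U2OS cells expressing hERG from a BacMam construct, in Opti-MEM with 2% FCS. Concentration-response data fitted to the Hill equation for AC50.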
Sequence of Voltage-gated inwardly rectifying potassium channel KCNH2 (Homo sapiens) (Q12809 whole entry, looked up): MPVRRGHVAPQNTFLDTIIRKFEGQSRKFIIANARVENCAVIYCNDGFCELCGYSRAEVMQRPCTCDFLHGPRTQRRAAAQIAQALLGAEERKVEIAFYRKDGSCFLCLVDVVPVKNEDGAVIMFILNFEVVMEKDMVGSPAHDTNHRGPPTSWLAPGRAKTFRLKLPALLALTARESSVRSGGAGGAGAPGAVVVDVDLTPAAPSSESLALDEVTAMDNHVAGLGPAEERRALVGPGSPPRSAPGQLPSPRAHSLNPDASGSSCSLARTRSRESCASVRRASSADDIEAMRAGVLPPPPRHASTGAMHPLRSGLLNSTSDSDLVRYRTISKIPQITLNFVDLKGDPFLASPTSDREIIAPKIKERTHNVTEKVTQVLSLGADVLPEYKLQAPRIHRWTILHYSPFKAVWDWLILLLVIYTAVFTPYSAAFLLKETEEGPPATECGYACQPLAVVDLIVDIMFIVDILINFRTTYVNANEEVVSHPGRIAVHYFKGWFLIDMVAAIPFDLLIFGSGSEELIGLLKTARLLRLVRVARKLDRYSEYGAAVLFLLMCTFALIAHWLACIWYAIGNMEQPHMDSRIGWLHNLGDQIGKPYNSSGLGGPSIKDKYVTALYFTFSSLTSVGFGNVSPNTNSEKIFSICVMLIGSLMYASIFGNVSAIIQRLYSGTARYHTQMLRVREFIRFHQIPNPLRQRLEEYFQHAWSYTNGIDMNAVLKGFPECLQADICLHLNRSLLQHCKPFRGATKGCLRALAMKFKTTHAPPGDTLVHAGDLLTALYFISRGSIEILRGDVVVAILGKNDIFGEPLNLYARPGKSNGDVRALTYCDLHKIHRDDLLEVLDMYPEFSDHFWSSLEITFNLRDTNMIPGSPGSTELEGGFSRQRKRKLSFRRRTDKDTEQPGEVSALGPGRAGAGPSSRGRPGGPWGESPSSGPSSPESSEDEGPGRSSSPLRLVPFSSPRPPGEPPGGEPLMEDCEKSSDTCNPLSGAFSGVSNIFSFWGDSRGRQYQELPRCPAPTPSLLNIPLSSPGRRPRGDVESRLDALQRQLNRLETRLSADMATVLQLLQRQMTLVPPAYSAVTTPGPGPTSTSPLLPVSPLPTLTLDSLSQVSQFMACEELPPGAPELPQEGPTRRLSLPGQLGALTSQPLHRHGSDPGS

For assay [11], the target named is Retinoic acid receptor RXR-alpha (Homo sapiens) (UniProt P19793). Description: qHTS assay for small molecule antagonists of retinoid X receptor alpha signaling (AID 588546; active = well fitted inhibition curve with a large enough effect in the signal ratio, with a control signal flat, not every such curve was filed as active; the % refers to the signal ratio; also: % is scaled to controls: 0 for no effect and ±100 for the full control effect). Particulars: HEK293T RXRa-UAS-bla, beta-lactamase ratio, antagonist mode. Put shortly: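 Beta-lactamase reporter inhibition, read as CCF4 fluorescence ratio (ex 405, em 460/530 nm) after 2 h at RT. HEK293T UAS-bla cells, 2500/well, were stimulated with 9-cis-RA at 500 or 100 nM final alongside test compound for 18 h at 37 C.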
Sequence of Retinoic acid receptor RXR-alpha (Homo sapiens) (P19793 whole entry, looked up): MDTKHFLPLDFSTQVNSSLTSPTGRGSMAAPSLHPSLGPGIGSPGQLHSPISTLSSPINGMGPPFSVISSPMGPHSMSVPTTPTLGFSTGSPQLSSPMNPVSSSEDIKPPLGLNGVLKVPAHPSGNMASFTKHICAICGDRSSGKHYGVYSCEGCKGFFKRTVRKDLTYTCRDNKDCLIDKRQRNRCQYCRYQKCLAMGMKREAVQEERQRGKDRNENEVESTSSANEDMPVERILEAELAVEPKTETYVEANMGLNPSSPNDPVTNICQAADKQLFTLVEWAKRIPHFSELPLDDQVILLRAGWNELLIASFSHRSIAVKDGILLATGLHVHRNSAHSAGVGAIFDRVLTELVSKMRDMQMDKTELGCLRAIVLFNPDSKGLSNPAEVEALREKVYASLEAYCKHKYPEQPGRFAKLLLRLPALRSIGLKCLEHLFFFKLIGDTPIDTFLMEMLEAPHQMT

Assay [12] can be described thus: S16 Schwann cell PMP22 intronic element firefly luciferase assay (AID 624032).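 Also: plate controls were DMSO for no effect and PTC124 positive control mean for full effect; nearly all actives have a fitted effect of over 30% in size.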 Particulars: S16 rat Schwann cells, PMP22 element FLuc, 24 h; series mostly up to 57.5 µM. Put shortly:
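Luciferase reporter of PMP22 intronic-element expression in stably transfected S16 rat Schwann cells, read by ONE-Glo luminescence after 24 h compound exposure at 37 C. Activity scaled between DMSO (0%) and positive-control PTC124; concentration-effect curves quality-classified.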

Assay [13] addresses Glutaminase kidney isoform, mitochondrial (Homo sapiens) (UniProt O94925). Description: qHTS for Inhibitors of Glutaminase (GLS): LOPAC Validation (AID 624146). Also: nearly all actives have a fitted effect of over 60% in size. Also: potency is read from the fitted curve at half-maximal effect. The following applies: glutaminase enzyme activity inhibition; series mostly up to 46.1 µM. An outline of the steps:
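Compounds were pin-transferred onto hKGA, after which L-glutamine (1 mM solution) and a detection mix of glutamate oxidase, HRP and Amplex Red were added. Initial and 30 min RT fluorescence reads were collected.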

Assay [14] in a line: qHTS of Trypanosoma Brucei Inhibitors: LOPAC Validation (AID 624147). Also: 0% is about no effect. Particulars: purified enzyme assay, luminescence, 45 min; series mostly up to 57.5 µM. Put shortly:
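Enzyme and substrate buffer are dispensed first and compound is pin-transferred. ADP at 130 uM final then starts the reaction, which runs 45 min at room temperature. Detection reagent is added for 10 min before luminescence is imaged.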

Assay [15] deals with Glucagon-like peptide 1 receptor (Homo sapiens) (UniProt P43220). Description: qHTS of GLP-1 Receptor Agonists: LOPAC Validation (AID 624148).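 Also: luminescence from a luciferase reporter switched on by cAMP; 0% is about no effect; higher luminescence signal means agonism.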 Particulars: GLP-1R agonist cell assay; series mostly up to 46.1 µM. An outline of the steps:
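Agonism scored as increased luciferase luminescence driven by cAMP in HEK293 clones carrying GLP-1R. Cells settled 12 hours, received compound for 4-6 hr at 37 deg C, 5% CO2, and were read after 12 min detection reagent at RT.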

Assay [16] can be described thus: HTS Assay for Allosteric Antagonists of the Human D2 Dopamine Receptor: Hit Validation in HTRF (AID 624455).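 Also: stable D1 dopamine receptor cell line scored for blocking the D1 response; % is scaled to controls: 0 for no effect and ±100 for the full control effect.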 Particulars: Cells stably expressing D1 dopamine receptor, inhibition mode; series mostly up to 46.1 µM. Put shortly:
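First, antagonism was screened by calcium flux in a force-coupled, inducible Hek293 Trex D2 line challenged with EC80 dopamine. Hits then went into an HTRF assay in cells stably expressing D1, testing inhibition of the D1 response.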
A general note: Time-resolved FRET reads energy transfer from a long-lived donor to a nearby acceptor.

Assay [17] can be described thus: qHTS of Nrf2 Activators: LOPAC Validation (AID 624149). Also: 0% is about no effect. Particulars: Nrf2/ARE reporter cell assay; series mostly up to 46.1 µM. Put shortly: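 Luminescence read-out of ARE-luciferase activation: AREc32_Fluc cells treated with compounds for 24 hr at 37 deg C, then lysed with Steady-Glo for 30 min at room temperature before reading.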

Values joined by “and” are separate entries in the source; they are usually repeats but may differ in a detail not shown here. Identical values can stand only once. Inconclusive results are not listed. Active and inactive are the calls of the source. Unless noted, calls follow the shape of the dose curve; as a rule, active = well fitted curve in the direction sought with a large enough effect; inconclusive = small, poorly fitted or top-dose-only effect, or another doubt; inactive = no such curve, though single readings can be large; an effect the other way counts as inactive or inconclusive.

Sequence of Glucagon-like peptide 1 receptor (Homo sapiens) (P43220 whole entry, looked up): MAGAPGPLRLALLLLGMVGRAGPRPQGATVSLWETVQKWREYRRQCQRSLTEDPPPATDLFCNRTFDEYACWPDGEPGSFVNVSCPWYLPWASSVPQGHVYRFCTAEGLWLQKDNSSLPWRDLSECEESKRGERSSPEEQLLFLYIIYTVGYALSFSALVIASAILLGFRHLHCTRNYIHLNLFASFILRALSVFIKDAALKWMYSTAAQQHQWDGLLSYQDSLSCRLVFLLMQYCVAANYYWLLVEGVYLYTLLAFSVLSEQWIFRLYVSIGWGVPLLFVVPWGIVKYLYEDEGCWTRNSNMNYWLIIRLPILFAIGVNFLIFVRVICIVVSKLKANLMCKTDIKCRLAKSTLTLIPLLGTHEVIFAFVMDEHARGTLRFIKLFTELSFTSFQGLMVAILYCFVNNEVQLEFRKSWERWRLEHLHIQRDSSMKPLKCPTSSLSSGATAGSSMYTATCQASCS
Sequence of Glutaminase kidney isoform, mitochondrial (Homo sapiens) (O94925 whole entry, looked up, canonical isoform): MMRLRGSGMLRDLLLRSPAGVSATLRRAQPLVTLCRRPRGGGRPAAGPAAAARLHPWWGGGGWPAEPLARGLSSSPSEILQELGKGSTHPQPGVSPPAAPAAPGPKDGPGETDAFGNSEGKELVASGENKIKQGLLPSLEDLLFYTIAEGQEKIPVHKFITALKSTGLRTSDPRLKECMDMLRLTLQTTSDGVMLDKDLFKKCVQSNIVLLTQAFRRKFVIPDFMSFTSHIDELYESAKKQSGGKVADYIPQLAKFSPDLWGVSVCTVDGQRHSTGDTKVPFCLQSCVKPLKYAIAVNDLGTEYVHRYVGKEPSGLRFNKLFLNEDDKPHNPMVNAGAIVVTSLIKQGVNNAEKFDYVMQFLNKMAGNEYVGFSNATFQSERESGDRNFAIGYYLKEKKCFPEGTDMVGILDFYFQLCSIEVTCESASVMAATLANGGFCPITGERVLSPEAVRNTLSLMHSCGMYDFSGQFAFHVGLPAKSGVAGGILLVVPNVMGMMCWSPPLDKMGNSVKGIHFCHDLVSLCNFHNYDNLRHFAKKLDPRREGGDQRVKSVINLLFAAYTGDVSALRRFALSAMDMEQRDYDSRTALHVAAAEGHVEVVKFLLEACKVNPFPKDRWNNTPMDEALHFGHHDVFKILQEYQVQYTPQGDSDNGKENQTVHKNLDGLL
Sequence of Luciferin 4-monooxygenase (Photinus pyralis) (P08659 whole entry, looked up): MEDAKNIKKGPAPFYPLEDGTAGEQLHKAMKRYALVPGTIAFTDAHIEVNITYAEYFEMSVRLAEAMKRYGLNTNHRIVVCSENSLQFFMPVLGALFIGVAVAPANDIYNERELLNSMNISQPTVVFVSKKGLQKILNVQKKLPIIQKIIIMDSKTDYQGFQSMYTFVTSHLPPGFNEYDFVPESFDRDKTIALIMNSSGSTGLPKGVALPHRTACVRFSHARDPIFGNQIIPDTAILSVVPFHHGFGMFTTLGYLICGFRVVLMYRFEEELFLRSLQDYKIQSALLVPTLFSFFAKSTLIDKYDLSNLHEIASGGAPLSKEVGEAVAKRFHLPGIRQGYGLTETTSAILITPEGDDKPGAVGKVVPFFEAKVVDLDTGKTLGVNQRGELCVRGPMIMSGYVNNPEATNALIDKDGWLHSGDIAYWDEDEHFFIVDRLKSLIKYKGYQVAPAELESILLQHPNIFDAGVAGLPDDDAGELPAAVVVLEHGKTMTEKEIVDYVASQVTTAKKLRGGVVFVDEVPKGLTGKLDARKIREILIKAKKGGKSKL
Sequence of Thyroid hormone receptor beta (Homo sapiens) (P10828 whole entry, looked up): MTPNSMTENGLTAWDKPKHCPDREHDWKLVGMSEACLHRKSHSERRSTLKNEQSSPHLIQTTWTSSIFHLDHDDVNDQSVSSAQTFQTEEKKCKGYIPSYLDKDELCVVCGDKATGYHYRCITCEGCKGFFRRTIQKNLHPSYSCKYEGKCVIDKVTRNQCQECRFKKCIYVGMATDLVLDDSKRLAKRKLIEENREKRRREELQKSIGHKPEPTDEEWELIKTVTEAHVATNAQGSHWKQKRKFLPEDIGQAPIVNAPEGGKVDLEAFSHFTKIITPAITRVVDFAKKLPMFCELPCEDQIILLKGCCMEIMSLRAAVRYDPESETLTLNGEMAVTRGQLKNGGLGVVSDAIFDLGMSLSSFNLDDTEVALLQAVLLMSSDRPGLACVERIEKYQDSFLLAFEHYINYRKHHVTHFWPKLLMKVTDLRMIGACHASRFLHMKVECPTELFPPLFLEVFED

For the compound `Cc1ccc(-c2cc(C(F)(F)F)nn2-c2ccc(S(N)(=O)=O)cc2)cc1`, the activity change % (negative = inhibition) in assay [1] was 17.3% (inactive). Besides, the Potency entry in assay [2], in assay [3] and in assay [4] was “inactive” each time. In addition, in assay [5], the outcome was inactive. For the same compound, the Potency in assay [6] was 43.2 µM (active); in assay [9], 54 µM (active). For the same compound, the viability (% of control) in assay [7] turned out to be 57.7% [at 92.2 µM]. Also, in [8], the viability, percent of control turned out to be 6.48% [at 92.2 µM].

With `CC1(C)O[C@H]2CC(=O)OC[C@]23[C@H]2CC[C@@]4(C)[C@H](c5ccoc5)OC(=O)[C@H]5O[C@]54[C@]2(C)C(=O)C[C@@H]13`, the Potency entry in [10] was “inactive”.

`COc1ccc2[nH]cc(CCNC(C)=O)c2c1`: the max response in [11] is 0.955% (inactive) and -6.07% (inactive) and -2.21% (inactive). The activity change % (negative = inhibition) in assay [1] was -14% (inactive) and 1.14% (inactive) and 10.4% (inactive). Besides, the Potency result in [10], in assay [2], in assay [3], in assay [12], in assay [13] and in assay [14] was “inactive” each time. The Potency result in assay [15] and in assay [16] was “inactive” throughout.

`Nc1ccn([C@H]2CC[C@@H](CO)O2)c(=O)n1`: the max response in assay [11] was -7.58% (inactive) and 1.21% (inactive). The activity change % (negative = inhibition) in assay [1] is 1.36% (inactive) and 5.95% (inactive). Further, the Potency result in [10], in assay [2], in assay [13], in [14], in [15] and in [16] was “inactive” each time.

In the case of `Cn1cnc2c1c(=O)[nH]c(=O)n2C`, the max response in assay [11] is -5.33% (inactive). For the same compound, in assay [1], the activity change % (negative = inhibition) was 8.64% (inactive). Also, the Potency entry in [2], in assay [3], in assay [12], in assay [4], in [13] and in [14] was “inactive” in each case. Also, the Potency result in [15] and in assay [16] was “inactive” throughout. Moreover, the outcome in assay [17] was inactive.

As to `N[C@@H](Cc1c[nH]c2ccc(O)cc12)C(=O)O`, the max response in assay [11] is 3.1% (inactive). Moreover, the activity change % (negative = inhibition) in [1] was -8.63% (inactive). In addition, the Potency result in assay [10], in assay [3], in [12], in assay [4], in [14] and in assay [15] was “inactive” each time. The Potency entry in [16] is “inactive”. In assay [13], the Potency was 1.12 µM (active). Also, the compound was classed as inactive in [17].

With `CN(C)c1nc(N(C)C)nc(N(C)C)n1`, the Potency entry in [10], in assay [2], in [3], in assay [12], in assay [4] and in assay [13] was “inactive” each time. The Potency result in [14], in assay [15] and in assay [16] was “inactive” throughout. For the same compound, the compound was called inactive in assay [17].

With `Nc1c2c(nc3ccccc13)CCCC2`, the max response in assay [11] is -6.99% (inactive). Moreover, the activity change % (negative = inhibition) in assay [1] is -14.9% (inactive). The Potency entry in [2], in [3], in [13], in assay [14] and in [16] was “inactive” throughout. In assay [17], the call was inactive.

`NS(=O)(=O)c1cc2c(cc1Cl)NCNS2(=O)=O`: the max response in [11] was 11.3% (inactive) and 4.53% (inactive). The activity change % (negative = inhibition) in assay [1] was -1.87% (inactive) and 13.1% (inactive). The Potency result in assay [10], in assay [2], in [3], in assay [12], in [13] and in assay [14] was “inactive” in each case. Further, the Potency entry in assay [15] and in assay [16] was “inactive” each time.

As for `CC(C)NCC(O)c1ccc(O)c(O)c1` (configuration not stated), in [11], the max response was -2.1% (inactive) and -5.01% (inactive). The activity change % (negative = inhibition) in assay [1] was -0.838% (inactive) and 16% (inactive). Also, the Potency result in assay [10], in [2], in assay [3], in assay [4], in assay [14] and in assay [16] was “inactive” each time. In [17], the result was inactive.

These data come from PubChem BioAssay (NCATS).
